Assay in all cases: DAPPL (digital affinity profiling via proximity ligation, sequencing); 10 mM Tris-HCl pH 7.5, 50 mM NaCl, 1 mM DTT, 4% glycerol, room temperature, 30 min; GST-TFs on glutathione beads, 16-mer random dsDNA library, 0.1% formaldehyde crosslink after washing; high values mean tight binding
Experiment [1] concerns the target T1, FEV (Homo sapiens, UniProt Q99581 1-238).
T1 sequence: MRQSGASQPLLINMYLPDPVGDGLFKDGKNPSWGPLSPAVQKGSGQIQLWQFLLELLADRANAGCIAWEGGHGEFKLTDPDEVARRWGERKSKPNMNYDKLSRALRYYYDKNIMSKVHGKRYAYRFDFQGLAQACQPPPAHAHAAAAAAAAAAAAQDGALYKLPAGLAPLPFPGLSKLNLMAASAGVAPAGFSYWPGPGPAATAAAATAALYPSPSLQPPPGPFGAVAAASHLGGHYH
The note with it: protein: recombinant; tags: N-terminal GST; dsDNA, one strand shown. A digest of the protocol:
(§1)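 After expression in yeast as GST fusions, human transcription factors were bound to glutathione beads, DNA-barcoded and mixed with a tag-only sample. The pools were incubated with 200 nmole of a 16-mer random double-stranded DNA library in Tris/NaCl/DTT/glycerol buffer (30 min, room temperature), washed and crosslinked with 0.1% formaldehyde. Proximity ligation with BsaI/T4 ligase ran for 1 h at 37 °C, before PCR amplification and sequencing on an Illumina NextSeq500. Binding signal is a hexamer's read frequency for a factor divided by its frequency for the tag-only sample.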

Experiment [2] has as its target ETV5 (Homo sapiens, UniProt P41161 1-510). The note with it: protein: recombinant; tags: N-terminal GST; dsDNA, one strand shown. A digest of the protocol: as §1
Experiment [3] deals with HSF1 (Homo sapiens, UniProt Q00613 1-529). As to conditions: protein: recombinant; tags: N-terminal GST; chain copies: 3; dsDNA, one strand shown. The method in brief: as §1
Chain of HSF1 (Q00613 whole entry): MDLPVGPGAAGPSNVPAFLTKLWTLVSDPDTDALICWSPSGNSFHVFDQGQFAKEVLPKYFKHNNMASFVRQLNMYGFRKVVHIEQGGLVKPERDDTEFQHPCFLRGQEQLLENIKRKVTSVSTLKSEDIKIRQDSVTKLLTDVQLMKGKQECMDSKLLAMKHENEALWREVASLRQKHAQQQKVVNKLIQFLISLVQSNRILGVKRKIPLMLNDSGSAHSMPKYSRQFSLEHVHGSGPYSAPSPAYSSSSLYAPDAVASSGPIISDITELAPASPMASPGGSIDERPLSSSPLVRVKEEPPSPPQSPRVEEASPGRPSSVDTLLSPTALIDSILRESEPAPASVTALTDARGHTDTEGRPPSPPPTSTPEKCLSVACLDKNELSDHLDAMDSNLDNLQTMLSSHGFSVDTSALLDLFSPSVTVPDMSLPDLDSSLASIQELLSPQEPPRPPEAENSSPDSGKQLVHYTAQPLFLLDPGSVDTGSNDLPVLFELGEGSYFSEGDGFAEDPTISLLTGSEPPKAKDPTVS
For experiment [4], the target named is T2, SPIC (Homo sapiens, UniProt Q8N5J4 1-248).
T2 sequence: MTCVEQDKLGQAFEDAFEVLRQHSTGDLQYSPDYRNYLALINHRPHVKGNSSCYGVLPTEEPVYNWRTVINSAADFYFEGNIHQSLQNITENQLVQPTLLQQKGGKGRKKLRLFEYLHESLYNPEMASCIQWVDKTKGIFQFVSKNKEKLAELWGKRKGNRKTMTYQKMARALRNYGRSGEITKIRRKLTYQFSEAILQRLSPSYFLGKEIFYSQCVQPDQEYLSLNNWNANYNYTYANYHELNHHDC
The note with it: protein: recombinant; tags: N-terminal GST; dsDNA, one strand shown. A digest of the protocol: as §1

Experiment [5] concerns the target ELF4 (Homo sapiens, UniProt Q99607 1-663). The note with it: protein: recombinant; tags: N-terminal GST; dsDNA, one strand shown. The method in brief:
as §1

The target in experiment [6] is T3, ELK4 (Homo sapiens, UniProt P28324-2 1-405).
T3 sequence: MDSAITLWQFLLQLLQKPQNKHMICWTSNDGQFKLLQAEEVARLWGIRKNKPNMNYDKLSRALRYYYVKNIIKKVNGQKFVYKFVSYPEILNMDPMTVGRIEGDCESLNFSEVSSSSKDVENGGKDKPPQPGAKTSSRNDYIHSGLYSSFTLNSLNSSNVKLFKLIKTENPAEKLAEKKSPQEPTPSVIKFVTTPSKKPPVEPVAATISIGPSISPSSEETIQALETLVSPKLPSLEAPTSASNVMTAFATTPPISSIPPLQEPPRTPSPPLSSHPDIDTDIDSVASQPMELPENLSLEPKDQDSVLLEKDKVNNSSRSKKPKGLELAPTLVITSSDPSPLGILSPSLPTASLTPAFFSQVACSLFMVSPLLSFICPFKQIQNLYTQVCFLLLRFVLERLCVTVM
As to conditions: protein: recombinant; tags: N-terminal GST; dsDNA, one strand shown. The method in brief: as §1

The target in experiment [7] is T4, ETV2 (Homo sapiens, UniProt O00321 1-342).
T4 sequence: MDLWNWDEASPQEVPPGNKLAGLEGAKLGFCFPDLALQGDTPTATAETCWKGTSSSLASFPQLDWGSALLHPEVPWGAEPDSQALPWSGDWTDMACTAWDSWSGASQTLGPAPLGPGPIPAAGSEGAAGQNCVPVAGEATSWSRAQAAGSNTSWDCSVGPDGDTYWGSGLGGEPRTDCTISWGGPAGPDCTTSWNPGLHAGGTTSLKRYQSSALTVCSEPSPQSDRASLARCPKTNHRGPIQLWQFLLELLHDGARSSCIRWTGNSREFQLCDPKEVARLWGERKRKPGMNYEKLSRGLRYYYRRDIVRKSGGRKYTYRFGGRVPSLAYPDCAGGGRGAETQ
As to conditions: protein: recombinant; tags: N-terminal GST; dsDNA, one strand shown. The method in brief: as §1

Experiment [8] deals with T5, ELF3 (Homo sapiens, UniProt P78545 1-371).
T5 sequence: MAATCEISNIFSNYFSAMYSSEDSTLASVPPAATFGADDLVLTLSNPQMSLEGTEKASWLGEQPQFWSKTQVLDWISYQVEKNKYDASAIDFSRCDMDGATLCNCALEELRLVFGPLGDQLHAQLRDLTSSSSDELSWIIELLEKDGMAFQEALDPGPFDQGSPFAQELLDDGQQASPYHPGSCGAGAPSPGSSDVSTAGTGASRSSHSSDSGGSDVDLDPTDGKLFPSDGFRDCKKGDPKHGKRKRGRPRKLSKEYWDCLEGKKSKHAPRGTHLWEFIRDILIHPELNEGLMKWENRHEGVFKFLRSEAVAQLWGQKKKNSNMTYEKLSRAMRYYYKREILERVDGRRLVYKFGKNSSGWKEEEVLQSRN
As to conditions: protein: recombinant; tags: N-terminal GST; dsDNA, one strand shown. A digest of the protocol:
as §1

Experiment [9] addresses CRX (Homo sapiens, UniProt O43186 1-299). The note with it: protein: recombinant; tags: N-terminal GST; dsDNA, one strand shown. A digest of the protocol:
as §1

Experiment [10] has as its target ETV1 (Homo sapiens, UniProt P50549 1-477). The note with it: protein: recombinant; tags: N-terminal GST; dsDNA, one strand shown. The method in brief: as §1
The target of experiment [11] is T6, ERF (Homo sapiens, UniProt P50548 1-548).
T6 sequence: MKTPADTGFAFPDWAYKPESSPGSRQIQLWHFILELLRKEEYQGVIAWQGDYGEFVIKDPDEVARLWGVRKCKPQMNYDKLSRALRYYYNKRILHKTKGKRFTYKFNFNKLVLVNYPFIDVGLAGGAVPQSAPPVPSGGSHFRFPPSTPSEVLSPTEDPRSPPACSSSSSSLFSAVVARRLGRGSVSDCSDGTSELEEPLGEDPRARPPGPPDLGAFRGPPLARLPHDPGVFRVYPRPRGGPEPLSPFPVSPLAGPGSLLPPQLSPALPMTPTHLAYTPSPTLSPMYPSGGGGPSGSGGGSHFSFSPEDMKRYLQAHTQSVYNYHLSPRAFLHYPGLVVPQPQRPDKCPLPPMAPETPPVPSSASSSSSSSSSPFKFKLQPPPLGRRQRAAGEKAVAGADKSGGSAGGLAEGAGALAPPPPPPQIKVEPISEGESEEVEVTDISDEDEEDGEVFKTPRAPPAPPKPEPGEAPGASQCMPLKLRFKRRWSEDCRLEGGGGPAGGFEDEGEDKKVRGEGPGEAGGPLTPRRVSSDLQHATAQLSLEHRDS
The note with it: protein: recombinant; tags: N-terminal GST; dsDNA, one strand shown. The method in brief:
as §1

The target in experiment [12] is T7, ETV3L (Homo sapiens, UniProt Q6ZN32 1-361).
T7 sequence: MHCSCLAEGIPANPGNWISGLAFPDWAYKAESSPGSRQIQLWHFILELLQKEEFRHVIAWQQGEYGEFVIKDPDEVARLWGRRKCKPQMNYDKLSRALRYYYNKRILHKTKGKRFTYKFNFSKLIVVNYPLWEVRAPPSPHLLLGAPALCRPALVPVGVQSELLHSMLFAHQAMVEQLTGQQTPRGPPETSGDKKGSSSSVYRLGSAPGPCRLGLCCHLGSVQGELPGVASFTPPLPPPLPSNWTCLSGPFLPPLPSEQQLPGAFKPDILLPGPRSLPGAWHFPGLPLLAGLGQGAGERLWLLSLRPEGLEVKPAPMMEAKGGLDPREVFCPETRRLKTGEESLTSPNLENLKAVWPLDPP
As to conditions: protein: recombinant; tags: N-terminal GST; dsDNA, one strand shown. A digest of the protocol: as §1

Experiment [13] concerns the target T8, ETS2 (Homo sapiens, UniProt P15036 1-469).
T8 sequence: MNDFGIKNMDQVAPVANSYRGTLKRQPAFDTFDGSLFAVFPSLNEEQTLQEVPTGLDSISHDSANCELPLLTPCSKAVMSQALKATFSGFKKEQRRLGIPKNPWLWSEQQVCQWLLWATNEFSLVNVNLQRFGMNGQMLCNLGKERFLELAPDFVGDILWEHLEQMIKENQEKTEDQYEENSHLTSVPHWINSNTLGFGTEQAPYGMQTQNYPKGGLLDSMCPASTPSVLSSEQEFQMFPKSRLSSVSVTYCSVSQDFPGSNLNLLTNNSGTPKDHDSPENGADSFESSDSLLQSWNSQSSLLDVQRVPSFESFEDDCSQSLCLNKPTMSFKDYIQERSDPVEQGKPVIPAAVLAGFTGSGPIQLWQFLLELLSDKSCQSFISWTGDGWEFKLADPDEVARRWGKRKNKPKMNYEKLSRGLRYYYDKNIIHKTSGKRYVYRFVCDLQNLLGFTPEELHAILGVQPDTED
The note with it: protein: recombinant; tags: N-terminal GST; dsDNA, one strand shown. The method in brief: as §1

Experiment [14] deals with T9, SPDEF (Homo sapiens, UniProt O95238 1-335).
T9 sequence: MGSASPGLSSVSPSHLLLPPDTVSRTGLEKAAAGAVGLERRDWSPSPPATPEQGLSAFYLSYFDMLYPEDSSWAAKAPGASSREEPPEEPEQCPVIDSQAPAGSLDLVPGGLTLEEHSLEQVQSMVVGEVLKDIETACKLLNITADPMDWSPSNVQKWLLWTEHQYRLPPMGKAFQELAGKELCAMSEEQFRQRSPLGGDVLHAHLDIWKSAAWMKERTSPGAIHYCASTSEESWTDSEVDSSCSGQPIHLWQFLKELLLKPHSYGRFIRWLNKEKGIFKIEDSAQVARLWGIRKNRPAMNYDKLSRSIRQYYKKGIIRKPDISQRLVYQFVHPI
As to conditions: protein: recombinant; tags: N-terminal GST; dsDNA, one strand shown. The method in brief: as §1

Experiment [15] addresses T10, ETV7 (Homo sapiens, UniProt Q9Y603 1-341).
T10 sequence: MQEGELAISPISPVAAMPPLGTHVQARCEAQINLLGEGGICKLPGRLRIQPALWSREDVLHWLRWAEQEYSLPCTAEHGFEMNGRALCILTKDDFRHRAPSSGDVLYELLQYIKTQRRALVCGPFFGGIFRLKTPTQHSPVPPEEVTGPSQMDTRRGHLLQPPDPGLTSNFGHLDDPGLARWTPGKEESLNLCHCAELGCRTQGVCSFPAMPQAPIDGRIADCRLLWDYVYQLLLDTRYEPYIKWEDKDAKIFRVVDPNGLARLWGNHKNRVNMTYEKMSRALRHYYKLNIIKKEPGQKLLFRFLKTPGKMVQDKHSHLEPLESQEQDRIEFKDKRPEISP
As to conditions: protein: recombinant; tags: N-terminal GST; dsDNA, one strand shown. A digest of the protocol: as §1

Experiment [16] addresses T11, ELF5 (Homo sapiens, UniProt Q9UKW6-2 1-255).
T11 sequence: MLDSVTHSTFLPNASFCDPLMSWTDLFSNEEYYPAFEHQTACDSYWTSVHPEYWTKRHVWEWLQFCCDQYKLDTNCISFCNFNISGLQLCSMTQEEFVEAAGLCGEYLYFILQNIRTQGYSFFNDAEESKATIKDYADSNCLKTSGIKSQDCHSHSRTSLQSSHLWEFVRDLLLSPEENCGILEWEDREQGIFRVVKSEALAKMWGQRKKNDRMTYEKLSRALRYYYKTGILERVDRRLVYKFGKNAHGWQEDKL
As to conditions: protein: recombinant; tags: N-terminal GST; dsDNA, one strand shown. The method in brief: as §1

Experiment [17] has as its target T12, ETV3 (Homo sapiens, UniProt P41162-2 1-143).
T12 sequence: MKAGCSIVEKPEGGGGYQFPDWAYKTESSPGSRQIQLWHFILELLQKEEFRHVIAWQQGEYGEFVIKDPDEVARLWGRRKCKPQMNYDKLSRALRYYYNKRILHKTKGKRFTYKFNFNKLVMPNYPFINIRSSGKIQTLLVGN
The note with it: protein: recombinant; tags: N-terminal GST; dsDNA, one strand shown. The method in brief: as §1

Experiment [18] has as its target ETV6 (Homo sapiens, UniProt P41212 1-452). The note with it: protein: recombinant; tags: N-terminal GST; dsDNA, one strand shown. The method in brief: as §1

Chain of ETV6 (P41212 whole entry): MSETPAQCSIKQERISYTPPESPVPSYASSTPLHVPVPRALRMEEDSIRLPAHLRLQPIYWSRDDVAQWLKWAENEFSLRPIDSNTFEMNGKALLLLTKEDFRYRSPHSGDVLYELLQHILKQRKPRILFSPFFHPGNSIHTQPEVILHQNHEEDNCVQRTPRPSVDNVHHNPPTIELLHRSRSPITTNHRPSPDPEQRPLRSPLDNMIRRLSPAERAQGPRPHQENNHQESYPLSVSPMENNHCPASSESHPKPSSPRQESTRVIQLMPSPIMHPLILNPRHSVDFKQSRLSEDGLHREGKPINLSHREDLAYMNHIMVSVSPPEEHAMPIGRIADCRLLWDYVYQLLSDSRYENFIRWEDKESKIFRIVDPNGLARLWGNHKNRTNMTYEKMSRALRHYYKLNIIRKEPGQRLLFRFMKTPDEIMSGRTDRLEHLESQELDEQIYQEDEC
Chain of ELF4 (Q99607 whole entry): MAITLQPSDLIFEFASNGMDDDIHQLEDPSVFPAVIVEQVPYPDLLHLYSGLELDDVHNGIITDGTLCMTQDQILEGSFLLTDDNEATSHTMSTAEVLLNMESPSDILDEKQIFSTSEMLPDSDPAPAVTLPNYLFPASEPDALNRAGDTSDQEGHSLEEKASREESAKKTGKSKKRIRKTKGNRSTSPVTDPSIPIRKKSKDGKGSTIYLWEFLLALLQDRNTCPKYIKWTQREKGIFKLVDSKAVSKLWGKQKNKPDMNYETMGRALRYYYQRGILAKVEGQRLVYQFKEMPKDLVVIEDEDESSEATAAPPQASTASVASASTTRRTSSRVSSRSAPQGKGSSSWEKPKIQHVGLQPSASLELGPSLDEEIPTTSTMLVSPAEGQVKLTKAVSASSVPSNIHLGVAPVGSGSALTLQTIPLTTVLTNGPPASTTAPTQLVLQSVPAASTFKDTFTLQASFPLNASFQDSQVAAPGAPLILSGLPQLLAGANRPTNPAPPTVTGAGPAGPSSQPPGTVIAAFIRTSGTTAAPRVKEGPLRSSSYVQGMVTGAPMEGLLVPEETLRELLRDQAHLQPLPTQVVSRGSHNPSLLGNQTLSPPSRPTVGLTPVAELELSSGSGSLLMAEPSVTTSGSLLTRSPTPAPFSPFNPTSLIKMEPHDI
Chain of ETV1 (P50549 whole entry): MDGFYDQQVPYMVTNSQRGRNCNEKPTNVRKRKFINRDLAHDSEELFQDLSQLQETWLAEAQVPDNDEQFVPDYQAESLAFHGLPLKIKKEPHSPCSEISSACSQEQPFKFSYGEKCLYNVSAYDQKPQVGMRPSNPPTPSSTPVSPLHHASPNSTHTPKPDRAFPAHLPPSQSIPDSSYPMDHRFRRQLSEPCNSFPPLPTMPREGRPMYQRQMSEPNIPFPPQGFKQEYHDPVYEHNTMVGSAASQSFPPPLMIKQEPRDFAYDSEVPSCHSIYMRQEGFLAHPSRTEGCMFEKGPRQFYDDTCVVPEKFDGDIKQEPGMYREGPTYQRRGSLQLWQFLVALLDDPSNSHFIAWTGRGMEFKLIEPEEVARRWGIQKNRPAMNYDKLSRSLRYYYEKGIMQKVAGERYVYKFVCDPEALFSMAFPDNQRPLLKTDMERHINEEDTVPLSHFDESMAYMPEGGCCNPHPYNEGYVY
Chain of CRX (O43186 whole entry): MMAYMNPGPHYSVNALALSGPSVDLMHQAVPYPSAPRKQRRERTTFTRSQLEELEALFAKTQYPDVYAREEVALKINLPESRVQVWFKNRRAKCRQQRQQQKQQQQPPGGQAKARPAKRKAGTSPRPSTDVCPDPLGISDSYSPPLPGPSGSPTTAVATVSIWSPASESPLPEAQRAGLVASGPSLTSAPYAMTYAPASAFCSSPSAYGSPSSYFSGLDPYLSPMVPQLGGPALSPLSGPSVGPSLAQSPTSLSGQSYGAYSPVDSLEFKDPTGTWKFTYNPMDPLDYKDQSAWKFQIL
Chain of ETV5 (P41161 whole entry): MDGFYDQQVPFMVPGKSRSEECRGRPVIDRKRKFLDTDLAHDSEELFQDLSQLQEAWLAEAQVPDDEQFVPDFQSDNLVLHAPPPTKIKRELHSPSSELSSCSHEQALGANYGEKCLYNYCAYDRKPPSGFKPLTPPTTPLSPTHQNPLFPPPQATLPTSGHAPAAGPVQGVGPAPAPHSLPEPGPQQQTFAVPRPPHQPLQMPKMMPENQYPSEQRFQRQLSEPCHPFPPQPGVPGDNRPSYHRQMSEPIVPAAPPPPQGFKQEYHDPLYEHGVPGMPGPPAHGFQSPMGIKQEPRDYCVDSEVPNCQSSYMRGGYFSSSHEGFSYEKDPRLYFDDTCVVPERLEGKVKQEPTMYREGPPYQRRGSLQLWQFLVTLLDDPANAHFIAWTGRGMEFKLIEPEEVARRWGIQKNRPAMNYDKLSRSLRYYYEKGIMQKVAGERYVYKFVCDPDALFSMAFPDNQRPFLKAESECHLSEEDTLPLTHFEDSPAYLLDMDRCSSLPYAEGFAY

TATCAC: the binding signal is 1.21 fold enrichment (6-mer frequency, TF over GST control) in experiment [1]; 1.24 fold enrichment (6-mer frequency, TF over GST control) in experiment [2]; 1.14 fold enrichment (6-mer frequency, TF over GST control) in experiment [3]; 1.17 fold enrichment (6-mer frequency, TF over GST control) in experiment [4]; 1.24 fold enrichment (6-mer frequency, TF over GST control) in experiment [5]; 1.18 fold enrichment (6-mer frequency, TF over GST control) in experiment [6]. Besides, the binding signal in experiment [7] was 1.34 fold enrichment (6-mer frequency, TF over GST control); in [8], 1.25 fold enrichment (6-mer frequency, TF over GST control); in experiment [9], 1.35 fold enrichment (6-mer frequency, TF over GST control); in [10], 1.17 fold enrichment (6-mer frequency, TF over GST control); in [11], 1.19 fold enrichment (6-mer frequency, TF over GST control); in [12], 1.23 fold enrichment (6-mer frequency, TF over GST control). Further, the binding signal in experiment [13] was 1.2 fold enrichment (6-mer frequency, TF over GST control); in [14], 1.25 fold enrichment (6-mer frequency, TF over GST control); in [15], 1.14 fold enrichment (6-mer frequency, TF over GST control); in [16], 1.14 fold enrichment (6-mer frequency, TF over GST control); in experiment [17], 1.19 fold enrichment (6-mer frequency, TF over GST control); in experiment [18], 1.25 fold enrichment (6-mer frequency, TF over GST control).

Values taken from PMC7862700, “An all-to-all approach to the identification of sequence-specific readers for epigenetic DNA modifications on cytosine”.
